# According to the supplement of paper PMC10037445:
# In all, about 2,900 compounds were measured (“NF-kB SEAP reporter activity, fold change vs agonist alone”: median about 0.99, highest 2% from about 2.6 on). The sample holds the highest values, similar compounds and a random draw of the others, so the mix is not that of the screen.
# Assays:
# RAW-Dual [1] = assay: NF-kB SEAP reporter activity, fold change vs agonist alone; cytotoxicity flag (confluency mask): not cytotoxic; higher = enhanced NF-kB activity
# How it was run: (§1)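 Supernatant from RAW-Dual macrophages was read after 20 hours for IRF by QuantiLuc luminescence and for NF-κB by QuantiBlue absorbance at 620 nm. The cells (50,000 cells/well in DMEM, 384-well plates, 37 °C, 5% CO2) had received 50 nL of library stock by pin tool and, 1 h later, a PRR agonist. Reporter activity is expressed relative to agonist-alone wells as fold change, and wells were flagged cytotoxic if IncuCyte confluency was under 70% of agonist controls in both mask sets.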
# RAW-Dual [2] = assay: NF-kB SEAP reporter activity, fold change vs agonist alone; higher = enhanced NF-kB activity; conditions: library stock concentration (final ~1000-fold dilution): 10 mM, cytotoxicity flag (confluency mask): not cytotoxic
# How it was run: as §1
# [3] = agonist: ODN 1826 (TLR9) 0.5 ug/mL
# [4] = agonist: Pam2CSK4 (TLR2/6) 0.1 ug/mL
# [5] = agonist: Pam3CSK4 (TLR2/1) 0.1 ug/mL
SMILES,NF-kB SEAP reporter activity (RAW-Dual [1]; agonist: LPS (TLR4) 0.1 ug/mL),NF-kB SEAP reporter activity (RAW-Dual [1]; [3]),NF-kB SEAP reporter activity (RAW-Dual [1]; [4]),NF-kB SEAP reporter activity (RAW-Dual [1]; [5]),NF-kB SEAP reporter activity (RAW-Dual [2]; agonist: Imiquimod (TLR7) […]),NF-kB SEAP reporter activity (RAW-Dual [2]; agonist: MPLA (TLR4) […])
CC(C)c1c(-c2ccccc2)[nH]c2c(C#N)cnn2c1=O.Cl (library stock concentration (final ~1000-fold dilution): 10 mM),0.8,0.816,0.507,0.52,–,–
CC(C)c1c(-c2ccccc2)[nH]c2c(C#N)cnn2c1=O.Cl,–,–,–,–,0.757,0.99
CN1CCN(C(c2ccccc2)c2ccccc2)CC1.Cl.Cl (library stock concentration (final ~1000-fold dilution): 10 mM),1.15,0.595,1.04,1.02,–,–
CN1CCN(C(c2ccccc2)c2ccccc2)CC1.Cl.Cl,–,–,–,–,0.9,0.897
O.S=c1nc[nH]c2nc[nH]c12 (library stock concentration (final ~1000-fold dilution): 10 mM),1.05,0.808,0.594,0.684,–,–
O.S=c1nc[nH]c2nc[nH]c12,–,–,–,–,0.752,0.963
COc1ccc(-c2oc3c(CC=C(C)C)c(OC4OC(CO)C(O)C(O)C4O)cc(O)c3c(=O)c2OC2OC(C)C(O)C(O)C2O)cc1 (stereo not drawn) (library stock concentration (final ~1000-fold dilution): 10 mM),1.57,0.992,1.14,1.28,–,–
COc1ccc(-c2oc3c(CC=C(C)C)c(OC4OC(CO)C(O)C(O)C4O)cc(O)c3c(=O)c2OC2OC(C)C(O)C(O)C2O)cc1 (stereo not drawn),–,–,–,–,0.89,1.13
C=C1CCCC2(C)C=C3OC(=O)C(C)=C3CC12 (stereo not drawn),–,–,–,–,0.726,1.14
C=C1CCCC2(C)C=C3OC(=O)C(C)=C3CC12 (stereo not drawn) (library stock concentration (final ~1000-fold dilution): 10 mM),1,1.06,1.52,1.49,–,–
O=c1cc(-c2ccc(O)c(O)c2O)oc2ccccc12 (library stock concentration (final ~1000-fold dilution): 10 mM),1.08,0.88,0.927,0.532,–,–
O=c1cc(-c2ccc(O)c(O)c2O)oc2ccccc12,–,–,–,–,0.689,1.05
CCOC(=O)C(CCc1ccccc1)NC(C)C(=O)N1C(C(=O)O)CC2CCCCC21 (stereo not drawn) (library stock concentration (final ~1000-fold dilution): 10 mM),1.25,1,1.01,0.933,–,–
CCOC(=O)C(CCc1ccccc1)NC(C)C(=O)N1C(C(=O)O)CC2CCCCC21 (stereo not drawn),–,–,–,–,0.911,1.04
CCCCCCCCCCCCCCCC(=O)OC1C(SC)OC(C(NC(=O)C2CC(CCC)CN2C)C(C)Cl)C(O)C1O.Cl (stereo not drawn),–,–,–,–,1.2,0.983
CCCCCCCCCCCCCCCC(=O)OC1C(SC)OC(C(NC(=O)C2CC(CCC)CN2C)C(C)Cl)C(O)C1O.Cl (stereo not drawn) (library stock concentration (final ~1000-fold dilution): 10 mM),0.968,1.08,0.877,0.713,–,–
Cc1n[nH]c2ncc(C(=O)N3CCCC3c3ccc(Cl)cc3)cc12 (stereo not drawn) (library stock concentration (final ~1000-fold dilution): 10 mM),2.51,2.07,1.61,2.59,–,–
COC(=O)NC(C(=O)N1CCCC1c1ncc(-c2ccc(-c3ccc(-c4cnc(C5CCCN5C(=O)C(NC(=O)OC)C(C)C)[nH]4)cc3)cc2)[nH]1)C(C)C (stereo not drawn) (library stock concentration (final ~1000-fold dilution): 10 mM),1.88,0.935,0.867,0.8,–,–
COC(=O)NC(C(=O)N1CCCC1c1ncc(-c2ccc(-c3ccc(-c4cnc(C5CCCN5C(=O)C(NC(=O)OC)C(C)C)[nH]4)cc3)cc2)[nH]1)C(C)C (stereo not drawn),–,–,–,–,1.24,1.31
Cc1n[nH]c2ncc(C(=O)N3CCCC3c3ccc(Cl)cc3)cc12 (stereo not drawn),–,–,–,–,1.44,1.77
Cn1ncc(Cl)c1-c1cc(C(=O)NC(CN)Cc2cccc(F)c2)sc1Cl (stereo not drawn),–,–,–,–,1.39,1.77
Cn1ncc(Cl)c1-c1cc(C(=O)NC(CN)Cc2cccc(F)c2)sc1Cl (stereo not drawn) (library stock concentration (final ~1000-fold dilution): 10 mM),1.53,1.27,1,1.15,–,–
CCCC(NC(=O)C1C2CCCC2CN1C(=O)C(NC(=O)C(NC(=O)c1cnccn1)C1CCCCC1)C(C)(C)C)C(=O)C(=O)NC1CC1 (stereo not drawn) (library stock concentration (final ~1000-fold dilution): 10 mM),1.3,0.887,0.68,0.601,–,–
CCCC(NC(=O)C1C2CCCC2CN1C(=O)C(NC(=O)C(NC(=O)c1cnccn1)C1CCCCC1)C(C)(C)C)C(=O)C(=O)NC1CC1 (stereo not drawn),–,–,–,–,0.65,1.02
Nc1nc(F)nc2c1ncn2C1OC(CO)C(O)C1O (stereo not drawn) (library stock concentration (final ~1000-fold dilution): 10 mM),1.1,1.03,1.06,1.22,–,–
Nc1nc(F)nc2c1ncn2C1OC(CO)C(O)C1O (stereo not drawn),–,–,–,–,0.92,0.844
